# Laboratory results taken from the supplement of paper PMC10338343.
# ± gives the standard deviation.
# How the values were obtained:
# [1] = system: MILI (PIWIL2) piRISC loaded with L1MC piRNA (26 nt); assay: pre-steady-state target cleavage rate (min^-1); guide: L1MC piRNA 5'p-UAACUAAAUACUAUGCAAGCUGUAGG; higher = faster piRNA-guided slicing of the target
# In short: (§1)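 Sequencing of uncleaved targets, normalised to depth and to weakly complementary targets, was the readout of this Cleave-'n-Seq assay. A transcribed, DNA-blocked target RNA library (0.1 nM) was mixed with 1 nM active affinity-purified piRISC carrying one synthetic guide, with or without 500 nM GTSF1 partner protein, in HEPES–potassium acetate buffer at 33 °C for 0–8 or 0–960 min. Three trials were pooled, k3 was capped at 0.0001 min^-1, and a burst-and-steady-state fit gave the pre-steady-state cleavage rate.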
# [2] = system: EfPiwi piRISC loaded with L1MC piRNA (26 nt); assay: pre-steady-state target cleavage rate (min^-1); auxiliary factor: 500 nM Ephydatia muelleri Gtsf1; guide: L1MC piRNA 5'p-UAACUAAAUACUAUGCAAGCUGUAGG; MIWI and MILI are mouse PIWI proteins and EfPiwi is from a freshwater sponge; tags in brackets are library labels; higher = faster piRNA-guided slicing of the target
# In short: as §1
# [3] = auxiliary factor: 500 nM mouse GTSF1
# [4] = auxiliary factor: none (no GTSF1)
Sequence,"pre-steady-state target cleavage rate [1, 3]","pre-steady-state target cleavage rate [1, 4]",pre-steady-state target cleavage rate [2]
UCCUGGAACUGCAUGCAUAGUAUUUAGUUA,0.224 ± 0.013,0.00585 ± 0.0025,0.0126 ± 0.0039
UCCUGGAAGAGCUUGCAUAGUAUUUUGUUA,0.21 ± 0.037,0.00584 ± 0.0025,0.00497 ± 0.0026
UCCUCCAACAGCUUGCAUAGUAUUUAGUUA,0.329 ± 0.017,0.00861 ± 0.0027,0.113 ± 0.032
UCCUGGAUCAGCUUGCAUAAUAUUUAGUUA,0.253 ± 0.031,0.00396 ± 0.0026,0.0108 ± 0.0031
UCCUGGAUGUCGAUGCAUAUUAUUUAGUUA,0.016 ± 0.0043,0.00389 ± 0.0019,0.0047 ± 0.0036
UCCUGCUACAGCAUGGAUAGUAUUUAGUUA,0.257 ± 0.021,0.00639 ± 0.0031,0.00804 ± 0.0023
UCCUGGAUGAGCUUGCAUAGUAUUGAGUUA,0.164 ± 0.036,0.00369 ± 0.0027,0.00461 ± 0.0019
UCCUGGAUCAGCUUGCAUAGUAAUUAGUUA,0.233 ± 0.013,0.0101 ± 0.0024,0.0264 ± 0.0082
UCCUGGUACAGCUUGCAUAAUAUUUAGUUA,0.338 ± 0.068,0.0064 ± 0.0032,0.00307 ± 0.0027
UCCUGGAUCAGCAUGCAUAGUAUUAAGUUA,0.24 ± 0.012,0.00634 ± 0.0023,0.00392 ± 0.002
UCCUGGAUCAGCUUGGAUAGUAUUUAGUUA,0.185 ± 0.013,0.00786 ± 0.0022,0.0092 ± 0.0025
UCCUGCAAGAGCUUGCAUAGUAUUUAGUUA,0.292 ± 0.025,0.00624 ± 0.0028,0.0267 ± 0.0065
UCCUGGUAGAGCUAGCAUAGUAUUUAGUUA,0.216 ± 0.019,0.00986 ± 0.0028,0.00968 ± 0.0033
UCCUGGAUCAUCUUGCAUAGUAUUUAGUUA,0.241 ± 0.014,0.00614 ± 0.002,0.101 ± 0.023
UCCUCCUACAGCUUGGAUAGUAAUUAGUUA,0.25 ± 0.024,0.00499 ± 0.0021,0.0274 ± 0.0089
UCCUGGAUCAGCUUGCAUAGUAUUUUGUUA,0.144 ± 0.019,0.00819 ± 0.0028,0.0125 ± 0.0042
UCCUCCUUCACCUUGCAUAGUAUUUAGUUA,0.212 ± 0.028,0.00635 ± 0.0025,0.0605 ± 0.021
UCCUCCUACAGCUUGGCAUAGUAUUUAGUUA,0.338 ± 0.057,0.00447 ± 0.0021,0.0133 ± 0.0047
UCCUGCUACAGCUACCAUAGUAUUUAGUUA,0.233 ± 0.032,0.0038 ± 0.0024,0.00308 ± 0.0021
UCCUGGACCAGCUUGCAUAGUAUUUAGUUA,0.246 ± 0.02,0.00604 ± 0.0027,0.159 ± 0.037
UCCUGCUACUGCUUGCAUUGUAUUUAGUUA,0.211 ± 0.018,0.0081 ± 0.0024,0.00835 ± 0.0023
UCCUGCUACAGCAUGCAUAGUAUUUAGUUA,0.353 ± 0.022,0.00853 ± 0.003,0.0124 ± 0.0037
UCCUGGAUGUGCUUGCAUAGUAUUUAGUUG [g2:g20:cont:t1G],0.179 ± 0.022,0.00877 ± 0.0027,0.00803 ± 0.0029
UCCUGGAUCAGACUUGCAUAGUAUUUAGUUA,0.254 ± 0.015,0.00843 ± 0.0023,0.0293 ± 0.009
UCCUGGUACAGCUGUGCAUAGUAUUUAGUUA,0.238 ± 0.019,0.0118 ± 0.0046,0.00903 ± 0.0034
UCCUCGUACAGCUUGCAUAGUAAUUAGUUA,0.283 ± 0.017,0.00698 ± 0.0019,0.111 ± 0.033

Sequence,"pre-steady-state target cleavage rate [1, 3]","pre-steady-state target cleavage rate [1, 4]",pre-steady-state target cleavage rate [2]
UCCUGCUACAGGAAGCAUAGUAUUUAGUUA,0.282 ± 0.014,0.00969 ± 0.0027,0.0127 ± 0.0035
UCCUGCUACAGCUUCGAUAGUAUUUAGUUA,0.253 ± 0.02,0.00716 ± 0.002,0.00756 ± 0.0026
UCCUGGUACAGCAUGCAUUGUAUUUAGUUA,0.167 ± 0.016,0.0119 ± 0.0038,0.00628 ± 0.0022
UCCUGCAUCAGCUUGCAUAGUAUUUAGUUA,0.322 ± 0.021,0.00843 ± 0.0023,0.0591 ± 0.011
UCCUGCUACAGCUUGCAUAGUAUUUACGUUA,0.21 ± 0.023,0.00615 ± 0.0025,0.00429 ± 0.002
UCCUGGAUGUGCUUGCAUAGUAGUUUAGUUA,0.0704 ± 0.017,0.00921 ± 0.0027,0.0051 ± 0.0034
UCCUGGAUGUCCUUGCAUAGUAUUUUAGUUA,0.107 ± 0.017,0.0134 ± 0.0036,0.00287 ± 0.0028
UCCUGGAUGUGGUUGCAUAGUUUUUAGUUA,0.0125 ± 0.0086,0.00954 ± 0.0033,0.00827 ± 0.0052
UCCUGGAUGUGCUUGCAUAGUAUGUUAGUUA,0.0646 ± 0.012,0.00452 ± 0.0032,0.00406 ± 0.0038
UCCUGGUAGUGCUUGCAUAGUAUUUAGUAA,0.191 ± 0.032,0.00505 ± 0.0031,0.00326 ± 0.0024
UCCUGGAACAGCUUGCAUAGUAAUUUAGUUA,0.14 ± 0.012,0.00593 ± 0.0025,0.00753 ± 0.0023
UCCUGCUACUGCUAGCAUAGUAUUUAGUUA,0.253 ± 0.017,0.0054 ± 0.0023,0.0129 ± 0.0034
UCCUCCUACACCUUGCAUAGUAUUUAGUUA,0.237 ± 0.025,0.0085 ± 0.0022,0.0762 ± 0.025
UCCUGCUACAGCUAUGCAUAGUAUUUAGUUA,0.257 ± 0.022,0.0069 ± 0.0021,0.012 ± 0.0044
UCCUGGAAGAGCUUGCAUACUAUUUAGUUA,0.0778 ± 0.014,0.00312 ± 0.0024,0.00438 ± 0.0026
UCCUGCUACAGCUUGCAUAGUAUUUGAGUUA,0.135 ± 0.02,0.00331 ± 0.0024,0.0068 ± 0.0022
UCCUGGUCACAGCUUGCAUAGUAUUUAGUUA,0.239 ± 0.018,0.0126 ± 0.0051,0.00857 ± 0.0072
UCCUGGUACGCUUGCAUAGUAUUUAGUUA,0.222 ± 0.034,0.0143 ± 0.0047,0.00582 ± 0.0027
UCCUCCAACUGCUUGCAUAGUAUUUAGUUA,0.256 ± 0.017,0.00659 ± 0.0019,0.0183 ± 0.0064
UCCUGGAUGAGCUUGCAUAGUAUUAUAGUUA,0.185 ± 0.022,0.00494 ± 0.0026,0.0159 ± 0.0056
UCCUGGAUGUCGAUGUAUAGUAUUUAGUUA,0.0919 ± 0.011,0.0069 ± 0.002,0.00398 ± 0.003
UCCUGGAACAGGUUGCAUAGUAUAUAGUUA,0.211 ± 0.023,0.00891 ± 0.0023,0.0101 ± 0.0045
UCCUCCUACUGCUUGCAUAGUUUUUAGUUA,0.0525 ± 0.0085,0.00424 ± 0.002,0.0079 ± 0.0028
UCCUCCUACAGCAUGCAUAGUAUUAAGUUA,0.2 ± 0.023,0.00348 ± 0.0026,0.00654 ± 0.0033
UCCUGCUACAGCUUGCAUAGUGUUUAGUUA,0.197 ± 0.02,0.00436 ± 0.0027,0.0065 ± 0.0019
